The text below walks through data of a collection of fitness landscapes (doi:10.1126/science.1257360).

First the molecules themselves.
B1: PhoQ; a variant is named by its letters at X, in order, P23837 (parent)
chain: MKKLLRLFFPLSLRVRFLLATAAVVLVLSLAYGMVALIGYSVSFDKTTFRLLRGESNLFYTLAKWENNKLHVELPENIDKQSPTMTLIYDENGQLLWAQRDVPWLMKMIQPDWLKSNGFHEIEADVNDTSLLLSGDHSIQQQLQEVREDDDDAEMTHSVAVNVYPATSRMPKLTIVVVDTIPVELKSSYMVWSWFIYVLSANLLLVIPLLWVAAWWSLRPIEALAKEVRELEEHNRELLNPATTRELTSLVRNLNRLLKSERERYDKYRTTLTDLTHSLKTPLXXLQXXLRSLRSEKMSVSDAEPVMLEQISRISQQIGYYLHRASMRGGTLLSRELHPVAPLLDNLTSALNKVYQRKGVNISLDISPEISFVGEQNDFVEVMGNVLDNACKYCLEFVEISARQTDEHLYIVVEDDGPGIPLSKREVIFDRGQRVDTLRPGQGVGLAVAREITEQYEGKIVAGESMLGGARMEVIFGRQHSAPKDE

The full ranking holds about 140,000 sequences; the median of “enrichment ratio after two sorts for PhoP signalling” is about 0, and the highest 2% start at about 11. What follows is part of a selection rich in the highest values, with near analogues and random picks from the rest. A value given as a limit tells only on which side of the number the result lay.

The assay covers variants of B1. The experiment in a line: enrichment ratio after two sorts for PhoP signalling (ratio (wild type AVST 3.29)); higher = more functional. As to conditions: with PhoP (E. coli).
For LIVW, the enrichment ratio is at most 0.25. Regarding GTSM, the enrichment ratio was 10.6. As for ITSF, the enrichment ratio was at most 0.25. For ATSM, the enrichment ratio worked out at 16.9. Next, YDSM: at most 0.25; CTSF: 3.85; ATMF: 16. Next, ATSF: 11.9; ATHF: at most 0.25; AIMF: 0.847. As for PAWP, the enrichment ratio is at most 0.25. In the case of TTFE it was at most 0.25.

In the case of AYLY, the enrichment ratio is at most 0.25.

For the variant DNLY, the enrichment ratio was at most 0.25. AKLY: the enrichment ratio was found to be 19.7. As to KKLY, the enrichment ratio was at most 0.25. HKLY: the enrichment ratio was at most 0.25. With TKLY, the enrichment ratio was 16.4. Next, ANLY: 12; GNLY: 3.04; AILY: 1.94. Regarding LENP, the enrichment ratio was at most 0.25.

As for YGNS, the enrichment ratio is at most 0.25. As to ELCS, the enrichment ratio was at most 0.25. As to SDHR, the enrichment ratio is at most 0.25. For RTCY, the enrichment ratio is at most 0.25.

Regarding FQWN, the enrichment ratio is at most 0.25.

As for MMYS, the enrichment ratio is at most 0.25. Next, MLYS: at most 0.25; KCYS: at most 0.25; STYS: 0.267. In the case of MKYS it was at most 0.25.

Turning to QRYS, the enrichment ratio was at most 0.25. Consider QEYS, for which the enrichment ratio turned out to be 37.

Take MEYS: the enrichment ratio worked out at 25.6. In the case of MCYS, the enrichment ratio was 12.8. As for LVRD, the enrichment ratio was at most 0.25. Next, RKTS: at most 0.25. On to MAFY, for which the enrichment ratio worked out at 5.02. In the case of TGMI, the enrichment ratio worked out at 13.2. As to RGMI, the enrichment ratio was at most 0.25. With NGMI, the enrichment ratio turned out to be 0.49. In the case of GGMD it was at most 0.25. In the case of NIMI it was at most 0.25.

On to LGMS, for which the enrichment ratio was at most 0.25. On to LGMI, for which the enrichment ratio amounted to 12.6.

As for VGMW, the enrichment ratio was at most 0.25. Consider GGMI, for which the enrichment ratio was determined as 12.3.

On to LGMA, for which the enrichment ratio is at most 0.25. VGMI: the enrichment ratio is 20.4. For VGMG, the enrichment ratio is at most 0.25.

On to DSTD, for which the enrichment ratio was at most 0.25.

On to HLRM, for which the enrichment ratio is at most 0.25.

As for IPWT, the enrichment ratio was at most 0.25. Turning to WPQK, the enrichment ratio is at most 0.25. As for TMAW, the enrichment ratio was at most 0.25. Turning to WDLT, the enrichment ratio was at most 0.25. Consider GWGM, for which the enrichment ratio was at most 0.25. With HMWI, the enrichment ratio was at most 0.25. Consider PRFL, for which the enrichment ratio is at most 0.25. Consider DFQL, for which the enrichment ratio was at most 0.25. Next, AGMS: 3.53.

Regarding AGMG, the enrichment ratio is at most 0.25. Next, AGMI: 16.4.

Consider NSFT, for which the enrichment ratio was at most 0.25.

As for YKQH, the enrichment ratio was at most 0.25.

Regarding HDPL, the enrichment ratio was at most 0.25. For MNSV, the enrichment ratio came to 16.9.

With ANSV, the enrichment ratio came out at 7.03. Next, MNIV: at most 0.25; MNSK: at most 0.25. On to TNSV, for which the enrichment ratio amounted to 19.4. As for LNSV, the enrichment ratio was at most 0.25. As for QING, the enrichment ratio was at most 0.25. On to PDEL, for which the enrichment ratio is at most 0.25. Next, TSHN: 0.659; ENQD: at most 0.25.

As for NGTQ, the enrichment ratio was at most 0.25. For LCTQ, the enrichment ratio is at most 0.25.

As for MMTQ, the enrichment ratio was at most 0.25. Regarding HKTQ, the enrichment ratio is at most 0.25. On to TKTQ, for which the enrichment ratio amounted to 12.6. For TSTQ, the enrichment ratio was 16.

On to NNTQ, for which the enrichment ratio was at most 0.25. Take TGTQ: the enrichment ratio was 17.7.

MKTQ: the enrichment ratio was at most 0.25. In the case of TMTQ, the enrichment ratio is 14.3.

In the case of TMLA, the enrichment ratio came to 2.72.

Regarding KSTQ, the enrichment ratio was at most 0.25. With LGMC, the enrichment ratio was at most 0.25. On to NWTN, for which the enrichment ratio was at most 0.25. Regarding VCIS, the enrichment ratio was found to be 0.315. Take QCCN: the enrichment ratio is at most 0.25. Take PNLQ: the enrichment ratio was found to be 1.01. For the variant SPYC, the enrichment ratio is at most 0.25. As for YNMF, the enrichment ratio is at most 0.25. On to LKVT, for which the enrichment ratio is at most 0.25. With SFHI, the enrichment ratio is at most 0.25. As to VLMY, the enrichment ratio is at most 0.25. As to EGRC, the enrichment ratio was at most 0.25. Regarding EQYD, the enrichment ratio is at most 0.25. As to TITQ, the enrichment ratio is 12.5.

Consider KYTQ, for which the enrichment ratio is at most 0.25. Next, STTQ: 6.67; SGTQ: 17.4; NMTQ: at most 0.25. SGTW: the enrichment ratio is at most 0.25. Turning to SQTQ, the enrichment ratio came out at 11.3. Take TILA: the enrichment ratio is 4.43. For SLTQ, the enrichment ratio was found to be 6.15. Turning to VCDC, the enrichment ratio was at most 0.25.

As to KHCF, the enrichment ratio was at most 0.25.

For TKQF, the enrichment ratio is at most 0.25. In the case of VNQI it was at most 0.25; in that of NAYE, at most 0.25; in that of MAYI, 21.1. Regarding MEYF, the enrichment ratio is at most 0.25.

For MAYE, the enrichment ratio is 33.3.

On to FDYF, for which the enrichment ratio is at most 0.25. On to FDYV, for which the enrichment ratio is at most 0.25. Next, MAYF: 16.5; MAAY: at most 0.25. Next, NAYV: at most 0.25. On to MEYE, for which the enrichment ratio was at most 0.25.

As to MAYV, the enrichment ratio turned out to be 15.4.

As for MAYK, the enrichment ratio was at most 0.25. Next, MGDQ: at most 0.25; VFQR: at most 0.25.

As for GVSL, the enrichment ratio was determined as 5.42. As to GQSH, the enrichment ratio is at most 0.25.

Take YRWT: the enrichment ratio is at most 0.25. Next, FKMN: at most 0.25. For IMAN, the enrichment ratio was at most 0.25. Next, MAHE: at most 0.25. In the case of MAYM it was 9.25; in that of KAYN, at most 0.25; in that of MAYN, 16.6. Next, MAHF: 9.56. For MAHI, the enrichment ratio was 24.7.

As to LMFI, the enrichment ratio is at most 0.25. On to VDKC, for which the enrichment ratio was at most 0.25. With PFWD, the enrichment ratio was found to be 3.08. With SWFV, the enrichment ratio is at most 0.25. For the variant FCIG, the enrichment ratio is at most 0.25. On to HKMH, for which the enrichment ratio is at most 0.25. In the case of ATMH it was 12.3. In the case of ATTH it was 8.31; in that of AKMH, 12; in that of ATCH, at most 0.25.

As to AIMH, the enrichment ratio worked out at 4.85. QGLS: the enrichment ratio worked out at 3.82. As to LDNH, the enrichment ratio is at most 0.25. With NEIS, the enrichment ratio was at most 0.25.
